Experiment [1] in a line: ATG_PBREM_CIS: Attagene CIS-FACTORIAL HepG2 Assay for human Phenobarbital-responsive Enhancer Module (PBREM) (AID 2282955). The following applies: HepG2 PBREM cis-reporter, Attagene multiplexed transcription; actives raise or lower the signal. A digest of the protocol: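 Fluorescence of labelled reporter cDNA fragments, resolved by capillary electrophoresis, gives mRNA induction in transfected HepG2 cells treated for 24 h; DMSO serves as negative control and baseline.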

The target of experiment [2] is Paired box protein Pax-6 (Homo sapiens) (UniProt P26367). Put plainly: ATG_Pax6_CIS: Attagene CIS-FACTORIAL HepG2 Assay for human Paired Box 6 (PAX6) (AID 2282956). The following applies: HepG2 CIS-FACTORIAL PAX6 reporter transcription, RNA readout; actives raise or lower the signal. The method, boiled down:
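Multiplexed cis-reporter HepG2 system; 24 h treatment; reporter mRNA read by RT-PCR/CE fluorescence; bidirectional fit vs DMSO.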

The nature of experiment [3]: ATG_PXRE_CIS: Attagene CIS-FACTORIAL HepG2 Assay for human Pregnane X Receptor Element (PXRE) (AID 2282957). The following applies: HepG2 Attagene CIS-FACTORIAL PXRE reporter, mRNA; actives raise or lower the signal. The method, boiled down:
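Cells: HepG2, transiently transfected reporter units under cis promoter control. Exposure: 24 h. Detection: reporter mRNA via RT-PCR/CE fluorescence; bidirectional fitting, DMSO-referenced.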

Experiment [4] can be described thus: ATG_PPRE_CIS: Attagene CIS-FACTORIAL HepG2 Assay for human Peroxisome Proliferator-activated Response Element (PPRE) (AID 2282958). The following applies: HepG2 PPRE cis-element reporter, Attagene transcription factor profiling; actives raise or lower the signal. A digest of the protocol: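 Cells are first transfected transiently with the multiplexed reporter library, then dosed for 24 h. Total RNA is reverse-transcribed, amplified, fluorescently end-labeled and HpaI-cut before capillary electrophoresis; activity is fitted bidirectionally against DMSO controls.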

Experiment [5] is described as follows: ATG_Sox_CIS: Attagene CIS-FACTORIAL HepG2 Assay for human SRY-box transcription factor (SOX) (AID 2282960). The following applies: HepG2 Attagene cis-factorial SOX reporter, mRNA; actives raise or lower the signal. A digest of the protocol: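 Transient MRTU transfection of HepG2; 24 h compound incubation; TriZol RNA, oligo(dT) RT, PCR, 6-FAM primer extension, HpaI cut, CE. Bidirectional fit, DMSO = baseline.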

In experiment [6] the target is Transcription factor Sp1 (Homo sapiens) (UniProt P08047). Put plainly: ATG_Sp1_CIS: Attagene CIS-FACTORIAL HepG2 Assay for human Specificity Protein 1 (Sp1) (AID 2282961). The following applies: HepG2 Sp1 cis-reporter transcription, actives raise or lower the signal. The method, boiled down:
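Endogenous Sp1 activity was gauged in human liver HepG2 cells bearing transfected reporter units under a cis-regulating promoter. After 24 h dosing, reporter mRNA was quantified by RT-PCR with capillary electrophoresis, and activity fitted bidirectionally versus DMSO.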

Experiment [7] is described as follows: ATG_SREBP_CIS: Attagene CIS-FACTORIAL HepG2 Assay for human Sterol Regulatory Element Binding (SREBP) (AID 2282962). The following applies: HepG2 Attagene cis-factorial SREBP reporter, mRNA; actives raise or lower the signal. A digest of the protocol: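 mRNA induction of transfected cis-promoter reporters in HepG2 cells, 24 h post-dose. Detection: RT-PCR with 6-FAM-labelled products, HpaI digest, capillary electrophoresis. DMSO served as negative control and baseline.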

Experiment [8] deals with Signal transducer and activator of transcription 3 (Homo sapiens) (UniProt P40763). Put plainly: ATG_STAT3_CIS: Attagene CIS-FACTORIAL HepG2 Assay for human Signal Transducer and Activator of Transcription 3 (STAT3) (AID 2282963). The following applies: HepG2, Attagene cis-factorial STAT3 reporter transcription; actives raise or lower the signal. A digest of the protocol: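 Endogenous STAT3-responsive cis-element activity was read in transiently transfected HepG2 cells after 24 h treatment. Reporter transcripts were quantified via RT-PCR and capillary electrophoresis, with DMSO as negative control and bidirectional curve fitting.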

A short description of experiment [9]: ATG_TA_CIS: Attagene CIS-FACTORIAL HepG2 Assay for human TA Basal Promoter (AID 2282964). The following applies: HepG2 Attagene CIS-factorial TA basal promoter reporter; actives raise or lower the signal. The method, boiled down:
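Read-out: fluorescent reporter-transcript fragments resolved by capillary electrophoresis after RT-PCR and HpaI digestion. Source: HepG2 cells carrying transiently transfected multi-reporter cis constructs, treated 24 h. Endpoint fitted bidirectionally relative to DMSO.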

A short description of experiment [10]: ATG_TCF_b_cat_CIS: Attagene CIS-FACTORIAL HepG2 Assay for human T-Cell-Factor with beta-catenin (TCF/b-cat) (AID 2282965). The following applies: HepG2 TCF/beta-catenin cis-reporter transcription, actives raise or lower the signal. A digest of the protocol:
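Endogenous TCF/LEF activity read as reporter transcript level via RT-PCR and capillary electrophoresis fluorescence in transfected HepG2, 24 h exposure; gain or loss of signal fitted against DMSO controls.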

The nature of experiment [11]: ATG_TAL_CIS: Attagene CIS-FACTORIAL HepG2 Assay for human TAL Basal Promoter (AID 2282966).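 Note: background control endpoint measuring basal TAL promoter reporter mRNA not a specific factor.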 The following applies: HepG2 Attagene cis-factorial TAL promoter reporter; actives raise or lower the signal. The method, boiled down: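 RT-PCR plus capillary electrophoresis quantifies reporter mRNA induction in transiently transfected HepG2 cells after 24 h chemical treatment. DMSO serves as negative control and baseline for bidirectional fitting.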

Experiment [12] can be described thus: ATG_TGFb_CIS: Attagene CIS-FACTORIAL HepG2 Assay for human Transforming Growth Factor (TGF) (AID 2282967). The following applies: HepG2 Attagene CIS TGFb reporter, mRNA transcription; actives raise or lower the signal. The method, boiled down: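 Transient MRTU transfection of HepG2 (FuGene 6). Dose 24 h. TriZol RNA, oligo(dT) RT, PCR, 6-FAM primer extension, HpaI cut, CE. Bidirectional fit, DMSO = baseline.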

Experiment [13] can be described thus: ATG_VDRE_CIS: Attagene CIS-FACTORIAL HepG2 Assay for human Vitamin D Receptor Element (VDRE) (AID 2282968). The following applies: HepG2 VDRE cis-reporter transcription, actives raise or lower the signal. A digest of the protocol:
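Reporter mRNA induction, quantified by capillary electrophoresis of fluorescently labelled RT-PCR products, was read 24 h after dosing HepG2 cells carrying transiently transfected cis-regulated reporter units; gain or loss relative to DMSO.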

Experiment [14] deals with Nuclear receptor subfamily 1 group I member 3 (Homo sapiens) (UniProt Q14994). Put plainly: ATG_CAR_TRANS: Attagene TRANS-FACTORIAL HepG2 Assay for human Constitutive Androstane Receptor (CAR) (AID 2282969; active = hit-call score of the fitted dose curve at least 0.9, where 1 is the maximum;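 note: activators raise reporter mRNA above DMSO so AC50 marks induction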). The following applies: HepG2 Attagene TRANS-FACTORIAL CAR reporter. A digest of the protocol:
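Readout is reporter mRNA induction, quantified by fluorescent primer extension and capillary electrophoresis after RT-PCR. Cells were HepG2 transiently carrying chimeric NR-Gal4 constructs with GAL4-UAS reporters, treated for 24 h; activity scored upward from DMSO.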

Experiment [15] addresses Estrogen receptor (Homo sapiens) (UniProt P03372). Put plainly: ATG_ERa_TRANS: Attagene TRANS-FACTORIAL HepG2 Assay for human Estrogen Receptor alpha (ERa) (AID 2282970; active = hit-call score of the fitted dose curve at least 0.9, where 1 is the maximum). The following applies: HepG2 Attagene TRANS ERa GAL4 reporter, mRNA. The method, boiled down: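 Cells: HepG2, transiently transfected. Construct: GAL4-UAS reporter units regulated by exogenous NR-Gal4 chimeras. Time: 24 h. Detection: reporter mRNA by RT-PCR, capillary electrophoresis, fluorescence. Baseline: DMSO, upward fitting.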

The target of experiment [16] is X-box-binding protein 1 (Homo sapiens) (UniProt P17861). Put plainly: ATG_Xbp1_CIS: Attagene CIS-FACTORIAL HepG2 Assay for human X-box Binding Protein 1 (XBP1) (AID 2282972). The following applies: HepG2 XBP1 cis-element reporter, Attagene multiplex; actives raise or lower the signal. The method, boiled down:
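Fluorescence-labelled cDNA fragments from reporter transcripts, separated by capillary electrophoresis, give the signal. Source: HepG2 cells transfected with promoter-driven reporter units, harvested 24 h post-dose. DMSO served as reference for bidirectional curve fitting.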

Experiment [17] is described as follows: ATG_M_19_TRANS: Attagene TRANS-FACTORIAL HepG2 Assay for M19 Transcription Factor (Internal Marker) (AID 2282974; active = hit-call score of the fitted dose curve at least 0.9, where 1 is the maximum). The following applies: HepG2 Attagene TRANS-FACTORIAL M19 internal marker reporter. The method, boiled down:
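Cells: human HepG2, transiently transfected with multiplexed reporter transcription units. Exposure: 24 h. Detection: RT-PCR of reporter mRNA with capillary electrophoresis. Analysis: gain-of-signal vs DMSO.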

Experiment [18] is described as follows: ATG_GAL4_TRANS: Attagene TRANS-FACTORIAL HepG2 Assay for GAL4 (Internal Marker) (AID 2282976; active = hit-call score of the fitted dose curve at least 0.9, where 1 is the maximum). The following applies: HepG2 Attagene TRANS GAL4 internal marker reporter. The method, boiled down: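 In transfected human HepG2 liver cells dosed 24 h, GAL4 reporter mRNA serves as a baseline marker. Detection by RT-PCR with fluorescent capillary electrophoresis, activity fitted upward relative to DMSO.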

The target of experiment [19] is Steroid hormone receptor ERR1 (Homo sapiens) (UniProt P11474). Put plainly: ATG_ERRa_TRANS: Attagene TRANS-FACTORIAL HepG2 Assay for human Estrogen-Related Receptor alpha (ERRa) (AID 2282971; active = hit-call score of the fitted dose curve at least 0.9, where 1 is the maximum). The following applies: HepG2 Attagene TRANS reporter, ERRa transactivation. A digest of the protocol:
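Reporter transcripts from ERRa-Gal4 chimera activity measured in transiently transfected human HepG2 cells 24 hours after dosing, using RT-PCR with 6-FAM primer extension, HpaI digestion and capillary electrophoresis; DMSO is baseline.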

Data on 4 compounds can be found in PubChem BioAssay (EPA / NIEHS).

As a reminder, the AC50 is the midpoint of the concentration-response curve, whichever way the signal moves.

Results filed as inconclusive are left out. Activity calls are given as the source filed them. Rule for the calls, unless noted: active = hit-call score of the fitted dose curve at least 0.9, where 1 is the maximum; inactive = score below 0.9.

Signal transducer and activator of transcription 3 (Homo sapiens), sequence (P40763 whole entry, looked up): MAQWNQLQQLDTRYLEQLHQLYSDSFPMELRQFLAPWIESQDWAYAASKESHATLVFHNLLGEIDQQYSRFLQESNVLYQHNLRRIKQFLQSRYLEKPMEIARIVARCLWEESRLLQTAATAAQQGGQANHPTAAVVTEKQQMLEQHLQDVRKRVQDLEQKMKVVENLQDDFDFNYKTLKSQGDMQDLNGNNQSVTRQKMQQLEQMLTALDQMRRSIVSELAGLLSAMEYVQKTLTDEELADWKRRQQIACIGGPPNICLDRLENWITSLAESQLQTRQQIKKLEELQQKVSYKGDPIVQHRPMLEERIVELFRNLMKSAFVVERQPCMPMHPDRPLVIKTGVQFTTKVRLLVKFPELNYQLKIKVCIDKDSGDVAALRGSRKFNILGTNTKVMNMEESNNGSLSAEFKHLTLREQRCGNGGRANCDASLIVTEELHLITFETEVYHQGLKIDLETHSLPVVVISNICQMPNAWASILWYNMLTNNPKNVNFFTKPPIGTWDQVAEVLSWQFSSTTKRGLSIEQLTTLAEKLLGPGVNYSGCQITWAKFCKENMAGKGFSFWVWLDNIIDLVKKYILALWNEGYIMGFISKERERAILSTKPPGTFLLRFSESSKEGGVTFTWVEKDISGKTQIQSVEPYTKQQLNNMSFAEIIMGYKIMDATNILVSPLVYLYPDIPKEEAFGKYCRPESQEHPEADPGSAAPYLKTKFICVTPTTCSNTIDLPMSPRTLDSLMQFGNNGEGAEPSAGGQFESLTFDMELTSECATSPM
X-box-binding protein 1 (Homo sapiens), sequence (P17861 whole entry, looked up, the tested form may be a part): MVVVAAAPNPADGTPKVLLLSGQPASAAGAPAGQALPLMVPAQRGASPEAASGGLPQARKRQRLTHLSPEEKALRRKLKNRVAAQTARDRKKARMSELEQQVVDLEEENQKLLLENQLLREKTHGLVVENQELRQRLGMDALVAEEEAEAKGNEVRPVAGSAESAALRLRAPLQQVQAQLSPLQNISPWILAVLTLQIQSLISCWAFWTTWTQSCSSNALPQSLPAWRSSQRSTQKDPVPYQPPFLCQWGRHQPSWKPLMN
Transcription factor Sp1 (Homo sapiens), sequence (P08047 whole entry, looked up): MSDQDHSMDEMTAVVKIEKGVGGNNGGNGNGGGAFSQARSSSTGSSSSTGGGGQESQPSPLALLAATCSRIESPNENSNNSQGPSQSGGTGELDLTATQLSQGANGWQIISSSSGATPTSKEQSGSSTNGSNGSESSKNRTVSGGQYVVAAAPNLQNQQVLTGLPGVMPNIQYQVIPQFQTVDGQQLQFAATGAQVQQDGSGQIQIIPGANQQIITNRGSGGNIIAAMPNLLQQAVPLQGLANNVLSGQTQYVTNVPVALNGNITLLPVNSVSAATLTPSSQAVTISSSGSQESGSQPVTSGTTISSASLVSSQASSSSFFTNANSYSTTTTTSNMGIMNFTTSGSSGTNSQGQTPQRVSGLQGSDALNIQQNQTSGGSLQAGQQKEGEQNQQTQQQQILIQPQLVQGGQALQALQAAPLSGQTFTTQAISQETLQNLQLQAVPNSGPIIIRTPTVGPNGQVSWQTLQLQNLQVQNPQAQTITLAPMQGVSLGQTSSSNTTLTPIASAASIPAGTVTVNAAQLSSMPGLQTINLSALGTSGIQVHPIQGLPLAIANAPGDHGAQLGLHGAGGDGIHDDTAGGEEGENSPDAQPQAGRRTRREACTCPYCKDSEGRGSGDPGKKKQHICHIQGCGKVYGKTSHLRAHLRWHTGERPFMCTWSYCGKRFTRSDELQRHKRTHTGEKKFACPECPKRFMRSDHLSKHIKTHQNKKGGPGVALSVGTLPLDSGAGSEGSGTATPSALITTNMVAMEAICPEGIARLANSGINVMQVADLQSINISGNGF
Estrogen receptor (Homo sapiens), sequence (P03372 whole entry, looked up, the tested form may be a part): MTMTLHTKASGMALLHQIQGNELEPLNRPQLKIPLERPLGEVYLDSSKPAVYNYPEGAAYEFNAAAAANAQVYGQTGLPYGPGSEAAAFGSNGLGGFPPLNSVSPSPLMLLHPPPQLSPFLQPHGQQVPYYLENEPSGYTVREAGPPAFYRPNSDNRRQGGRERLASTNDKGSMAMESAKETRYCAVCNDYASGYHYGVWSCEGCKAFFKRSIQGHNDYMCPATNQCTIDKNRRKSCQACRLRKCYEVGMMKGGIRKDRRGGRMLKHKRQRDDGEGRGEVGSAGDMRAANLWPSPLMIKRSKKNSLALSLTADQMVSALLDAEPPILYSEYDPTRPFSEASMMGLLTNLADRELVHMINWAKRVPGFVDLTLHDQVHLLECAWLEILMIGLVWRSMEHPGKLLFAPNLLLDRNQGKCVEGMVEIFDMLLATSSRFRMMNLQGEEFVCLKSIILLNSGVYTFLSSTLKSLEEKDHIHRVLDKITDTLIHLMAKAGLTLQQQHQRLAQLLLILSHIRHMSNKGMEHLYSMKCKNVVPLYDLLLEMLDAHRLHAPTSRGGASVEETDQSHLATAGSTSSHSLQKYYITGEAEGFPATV
Nuclear receptor subfamily 1 group I member 3 (Homo sapiens), sequence (Q14994 whole entry, looked up, the tested form may be a part): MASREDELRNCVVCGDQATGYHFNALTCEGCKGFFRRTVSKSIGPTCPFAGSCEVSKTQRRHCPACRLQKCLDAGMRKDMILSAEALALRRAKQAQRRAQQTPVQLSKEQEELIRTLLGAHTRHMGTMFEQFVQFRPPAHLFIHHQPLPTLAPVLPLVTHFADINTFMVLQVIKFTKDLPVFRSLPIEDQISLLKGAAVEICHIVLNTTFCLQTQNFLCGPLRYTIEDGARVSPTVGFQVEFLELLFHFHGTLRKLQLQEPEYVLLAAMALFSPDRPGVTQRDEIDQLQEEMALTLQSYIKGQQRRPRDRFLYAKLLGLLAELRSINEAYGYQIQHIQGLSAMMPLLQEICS
Paired box protein Pax-6 (Homo sapiens), sequence (P26367 whole entry, looked up): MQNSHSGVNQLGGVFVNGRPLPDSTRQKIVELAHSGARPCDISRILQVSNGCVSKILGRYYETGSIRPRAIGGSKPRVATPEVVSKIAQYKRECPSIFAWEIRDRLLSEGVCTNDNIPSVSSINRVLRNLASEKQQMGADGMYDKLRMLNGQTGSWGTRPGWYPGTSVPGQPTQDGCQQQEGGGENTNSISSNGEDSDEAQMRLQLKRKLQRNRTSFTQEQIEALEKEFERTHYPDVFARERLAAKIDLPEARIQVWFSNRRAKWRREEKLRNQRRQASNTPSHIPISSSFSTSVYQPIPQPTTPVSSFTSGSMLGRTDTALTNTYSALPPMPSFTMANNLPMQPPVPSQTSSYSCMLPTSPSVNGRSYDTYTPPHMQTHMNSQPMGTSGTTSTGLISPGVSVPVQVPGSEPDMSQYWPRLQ
Steroid hormone receptor ERR1 (Homo sapiens), sequence (P11474 whole entry, looked up, the tested form may be a part): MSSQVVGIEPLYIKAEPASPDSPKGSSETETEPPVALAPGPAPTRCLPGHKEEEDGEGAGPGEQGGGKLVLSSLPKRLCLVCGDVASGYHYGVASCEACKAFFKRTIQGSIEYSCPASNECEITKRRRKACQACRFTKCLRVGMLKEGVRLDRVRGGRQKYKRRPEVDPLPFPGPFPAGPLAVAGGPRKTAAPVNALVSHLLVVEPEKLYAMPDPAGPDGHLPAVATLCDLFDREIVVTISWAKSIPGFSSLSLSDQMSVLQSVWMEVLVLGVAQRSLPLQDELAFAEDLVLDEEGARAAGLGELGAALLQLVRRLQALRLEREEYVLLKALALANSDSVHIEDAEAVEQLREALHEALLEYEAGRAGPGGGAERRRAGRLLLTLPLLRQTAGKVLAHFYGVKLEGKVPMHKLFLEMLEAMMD

`O=C(OCCc1ccccc1)c1ccccc1`: the outcome in experiment [1], in [2], in [3], in experiment [4], in experiment [5] and in [6] was inactive. The call in experiment [7], in experiment [8], in experiment [9], in experiment [10], in [11] and in experiment [12] was inactive. For the same compound, the compound was called inactive in experiment [13], in experiment [14], in experiment [15], in [16] and in experiment [17].
Turning to `CCC1(C)C(=O)N(Cl)C(=O)N1Cl` (configuration not stated), the outcome in [1], in experiment [4], in experiment [6], in experiment [7], in experiment [8] and in experiment [9] was inactive. The outcome in experiment [11], in experiment [12], in [14], in experiment [15], in experiment [17] and in experiment [18] was inactive. Besides, the AC50 in experiment [2] is 49.8 µM (active); in experiment [3], 58.6 µM (active); in [5] it was 37.9 µM (active); in experiment [10], 52.2 µM (active); in experiment [13] it was 32.4 µM (active); in experiment [16], 47.1 µM (active).
As to `O=C(O)c1cc(O)c2ccccc2c1O`, the result in experiment [1], in experiment [2], in experiment [4], in experiment [5], in experiment [6] and in [7] was inactive. Moreover, the call in [10], in experiment [15], in experiment [19] and in experiment [16] was inactive. The AC50 in experiment [3] was 0.944 µM (active); in [9], 60.2 µM (active); in experiment [11] it was 51.6 µM (active); in experiment [12] it was 33.4 µM (active).
As to `CCNc1nc(NC(C)(C)C)nc(OC)n1`, the result in experiment [1], in experiment [2], in experiment [4], in [5], in experiment [6] and in [7] was inactive. For the same compound, the result in experiment [8], in experiment [9], in experiment [10], in experiment [11], in [12] and in [14] was inactive. For the same compound, the outcome in [15], in experiment [16], in experiment [17] and in experiment [18] was inactive. Besides, the AC50 in [3] is 10.3 µM (active); in experiment [13], 19.3 µM (active).
